From the supplement of paper PMC7156485
± gives the standard deviation of the averaged measurements.

Columns and labels:
Settings in all cases: concentration: 10 µM; 24 h
HCC1569 [1] = assay: cell number relative to DMSO (% of DMSO); higher = more cells (less growth inhibition / toxicity)
In short: (§1)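 HCC1569 and TDF cells were seeded at 800 per well in 384-well plates in RPMI with 10% FBS and treated with compounds at 10 µM for 24 h at 37 °C, in triplicate. After fixation in 3.7% formaldehyde, cells were stained with a rabbit anti-H1.0 antibody, an AlexaFluor 647 secondary and DAPI, and six fields per well were imaged at ×10. H1.0 nuclear intensity or cell number is given as percent of the plate control, using the median of replicates, with HCC1569 values smoothed for positional effects.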

TDF [2] = assay: as above
In short: as §1

TDF [3] = assay: H1.0 immunofluorescence intensity relative to DMSO (% of DMSO); higher = stronger H1.0 induction, active = 120 or more
In short: as §1

HCC1569 [4] = assay: H1.0 immunofluorescence intensity relative to DMSO (% of DMSO); higher = stronger H1.0 induction, active = 140 or more
In short: as §1
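For H1.0 immunofluorescence intensity relative to DMSO in this document: TDF is a line of transformed human dermal fibroblasts of mesenchymal origin.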
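For cell number relative to DMSO in this document: TDF denotes transformed human dermal fibroblasts of mesenchymal origin.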

Structure (SMILES)	cell number (HCC1569 [1])	cell number (TDF [2])	H1.0 immunofluorescence intensity (TDF [3])	H1.0 immunofluorescence intensity (HCC1569 [4])
CC12CC3CC(C)(C1)CC(N)(C3)C2.Cl [Memantine hydrochloride]	106	96	101 (inactive)	98.3 (inactive)
COc1ccc2cc1Oc1ccc(cc1)CC1c3cc(c(OC)cc3CCN1C)Oc1c(OC)c(OC)cc3c1C(C2)N(C)CC3 (stereo not given) [Isotetrandrine]	97.9	83.8	111 (inactive)	103 (inactive)
CN1CCCCC1CCN1c2ccccc2Sc2ccc(S(C)=O)cc21.O=S(=O)(O)c1ccccc1 (stereo not given) [Mesoridazine besylate]	103	111	92.4 (inactive)	109 (inactive)
CCCCCCCCCCCC=CCCCCC(=O)O [6(Z)-Octadecenoic acid]	100	99.9	101 (inactive)	97.5 (inactive)
CC(=O)OC1(C(C)=O)CCC2C3C=C(C)C4=CC(=O)CCC4(C)C3CCC21C (stereo not given) [Megestrol Acetate]	106	96.9	98.9 (inactive)	104 (inactive)
COC(=O)Nc1nc2ccc(Sc3ccccc3)cc2[nH]1 [Fenbendazole]	64	95.7	99.2 (inactive)	177 (active)
CC1(NC2=NS(=O)(=O)c3sc(Cl)cc3N2)CC1	101	90.6	96.1 (inactive)	94.7 (inactive)
CC1(COc2ccc(CC3SC(=O)NC3=O)cc2)CCCCC1 (stereo not given) [Ciglitazone]	99.8	91.8	102 (inactive)	96.6 (inactive)
O=C1CCC(N2C(=O)c3ccccc3C2=O)C(=O)N1 (stereo not given) [Thalidomide]	101	102	97.1 (inactive)	96.7 (inactive)
Cn1c(=O)c2c(ncn2C)n(C)c1=O [Caffeine]	102 ± 2.6	102 ± 7.9	96.1 (inactive)	91.3 (inactive)
Cl.Cl.Nc1nccc(-c2c(-c3ccc(F)cc3)ncn2C2CCCCC2)n1	80.6	92.2	79.8 (inactive)	130 (inactive)
CN1CCN(c2nc3cc(C(F)(F)F)ccc3n3cccc23)CC1.O=C(O)C=CC(=O)O	99.3	104	103 (inactive)	113 (inactive)
N[C@@H](Cc1c[nH]c2ccccc12)C(=O)O [L-Tryptophan]	101	103	96.6 (inactive)	108 (inactive)
CCN1CCCC1CNC(=O)c1cc(S(N)(=O)=O)ccc1OC (racemic)	106	118	98.8 (inactive)	99.3 (inactive)
COc1c(O)cc2c(c1O)C1OC(CO)C(O)C(O)C1OC2=O (stereo not given) [Bergenin]	99	107	91.7 (inactive)	93.5 (inactive)
NC(N)=NC(=O)c1nc(Cl)c(N)nc1N [Amiloride]	101	103	97.3 (inactive)	102 (inactive)
Cn1c(=O)c(-c2c(Cl)cccc2Cl)cc2cnc(Nc3cccc(C(=O)O)c3)nc21	69.7	111	95.7 (inactive)	156 (active)
CCCCCCCCCCCCCCCCCC(=O)NCC(COP(=O)([O-])OCC[N+](C)(C)C)OCC (racemic) [rac-2-Ethoxy-3-octadecanamido-1-propylphosphocholine]	39	54.4	183 (active)	153 (active)
CCN(CC)C(=S)SSC(=S)N(CC)CC [Tetraethylthiuram disulfide]	97.2	54	120 (inactive)	102 (inactive)
Cc1cnc(-c2cc(N3CCN(C(=O)CCS(C)(=O)=O)CC3)ncc2Cl)c(C)c1.Cl	103	103	83.9 (inactive)	104 (inactive)
Cc1scc2c1N(C(=O)CN1CCN(C)CC1)c1ccccc1NC2=O.Cl.Cl [Telenzepine.2HCl]	101	99.1	96.6 (inactive)	103 (inactive)
Cc1ccc(NC(=O)c2ccc(CN3CCN(C)CC3)cc2)cc1Nc1nc(-c2cccnc2)cs1 [Masatinib(AB1010)]	82.7	79.9	109 (inactive)	141 (active)
C[N+](C)(C)CCC(=O)c1cccc2ccccc12.[I-] [2-(alpha-Naphthoyl)ethyltrimethylammonium iodide]	92.7	81.5	101 (inactive)	91.6 (inactive)
OCC1OC(n2cnc3c(NCCc4ccccc4)ncnc32)C(O)C1O (stereo not given) [N6-2-Phenylethyladenosine]	99.4	113	87.8 (inactive)	101 (inactive)
O=C([O-])CCCc1ccccc1.[Na+] [Sodium Phenylbutyrate]	103	106	96.4 (inactive)	97.7 (inactive)
